From PubChem BioAssay (NCATS)
Inconclusive results are not listed. Values without a mark were called inactive. The source made the active and inactive calls. Calls follow the shape of the dose curve; as a rule, active = well fitted inhibition curve with a large enough effect; inconclusive = small, poorly fitted or top-dose-only effect; inactive = flat fitted curve, though single readings scatter.

target: Calcium and integrin-binding protein 1 (Homo sapiens) (UniProt Q99828); test: Primary qHTS for Identification of Calcium Integrin Binding Protein 1 (CIB1) Competitor (AID 1508620); settings: CIB1-GST / FITC-alphaIIb peptide fluorescence polarization; series mostly up to 114 µM; activity change, negative = inhibition: at the top concentration; also: top concentration of the series differs between compounds
Sequence (Q99828 whole entry, looked up): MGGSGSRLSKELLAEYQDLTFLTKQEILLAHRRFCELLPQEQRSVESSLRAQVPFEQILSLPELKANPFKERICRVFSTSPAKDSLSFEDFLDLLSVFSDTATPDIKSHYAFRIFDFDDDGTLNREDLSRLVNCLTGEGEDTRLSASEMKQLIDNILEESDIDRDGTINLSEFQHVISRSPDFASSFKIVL
Summary of the method: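 Fluorescence polarization competition: GST-tagged CIB1 (1 uM final) preincubated with compound 15 min at room temperature, then FITC-labelled alphaIIb peptide (100 nM final) added. After 15 min at room temperature, polarization read at Ex 480/Em 540.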
% is scaled to controls: 0 for no effect and ±100 for the full control effect.

First: Cc1ccc(C[C@@H](NS(=O)(=O)c2ccc(C(=O)O)cc2)C(=O)O)cc1
Second: Cc1ccc(OCCn2c(CCNC(=O)c3cccc(N)c3)nc3ccccc32)cc1
The “activity change, negative = inhibition” value of the first is higher: 1.18% for the first, -2% for the second.

First: Cc1ccc(OCCn2c(CCNC(=O)c3c(F)cccc3F)nc3ccccc32)cc1
Second: O=C(NCCc1nc2ccccc2n1CCOc1cccc(Br)c1)C1CCCCC1
The “activity change, negative = inhibition” value of the first is lower: 2.21% for the first, 4.92% for the second.

Compared with Nc1nc(Nc2cc(F)cc(F)c2)nc(NC2CCCC2)n1, NC(=O)C1CCN(c2ncnc(-c3ccc4c(c3)OCCCO4)n2)CC1 is lower in “activity change, negative = inhibition” value: -2.01% for the first, -2.98% for the second.

Going from COc1cccc(C2=Nn3c(nnc3-c3ccc(OC)cc3OC)SC2)c1 to CC(=O)c1cccc(NC(=O)c2cnn3c(C)cc(C)nc23)c1, the “activity change, negative = inhibition” value rises from 1.85% to 3.09%.

First: COc1ccc(C2Nc3ccccc3C(=O)N2Cc2ccc(C(C)(C)C)cc2)cc1COc1ccc(NC(C)=O)cc1 (configuration not stated)
Second: O=[S+]([O-])(Nc1ccc(C2CCNCC2)cc1)c1ccc(NCc2ccc(Cl)cc2O)cc1
The “activity change, negative = inhibition” value of the first is higher: 4.12% for the first, -21.2% for the second.

Going from N#Cc1ccccc1-c1csc(N2CCC(C(N)=O)CC2)n1 to CC(C)c1ccccc1-c1nc2c(c(NCc3ccc(-c4cccnc4)cc3)n1)CNC2, the “activity change, negative = inhibition” value rises from -5.27% to -1.1%.

Going from O=S(=O)(c1ccc2c(c1)OCCO2)N1CCN(S(=O)(=O)c2cccc(Cl)c2F)CC1 to S=C(Nc1ccc(Cl)c(Cl)c1)Nc1nnc(-c2ccncc2)o1, the “activity change, negative = inhibition” value rises from -2.63% to -1.5%.

Compared with O=C(O)c1ccc(-c2ccc3ncnc(NCCc4cnc[nH]4)c3c2)o1, Cc1c(P(=S)(c2ccccc2)c2ccccc2)c2ccccc2n1CCc1ccccc1 is higher in “activity change, negative = inhibition” value: -11.9% for the first, 2.03% for the second.

With Cc1cccc2oc(NC3=NC(c4[nH]ncc4Cl)C4=C(CCCC4=O)N3)nc12 (configuration not stated) the Potency was “inactive”.
